AMA1 RON2 block – inhibitors of Plasmodium falciparum AMA1-RON2 interaction; AlphaScreen AMA1-biotinylated RON2 peptide binding; Potency, µM (top dose mostly 58.2 µM), most hits filed as inhibitors; actives 0.2% (n = 360,000); note: nearly all actives have a fitted effect of over 45% in size
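AMA1 (3D7) with his tag at 25 nM final met compounds first, then biotinylated RON2 peptide at 25 nM; detection used donor plus acceptor beads, 10 µg/mL apiece, read by AlphaScreen after 30 min at room temperature.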
CHX counter – counter-screen for Shiga toxin inhibitors: cycloheximide protein synthesis inhibition | max response, % | cell reporter, cycloheximide protein synthesis inhibition counterscreen | actives 12% (n = 300,000) | AID 2314; in the data active = max response mostly above about 13%, no sharp cut-off; inactive = mostly below about 14%; note: read at 38.3 µM for the half of the compounds with a filed dose
Pf growth 96h – P. falciparum growth inhibition at 96 hour, primary screen for plastid delayed-death inhibitors | P. falciparum luciferase reporter growth, 96 h | Potency, µM (series often up to 28.7 µM), usual class: inhibitors | actives 6.9% (n = 320,000)
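Cell-based qHTS: luciferase-tagged P. falciparum in erythrocytes (2% hematocrit, 0.05% parasitemia final) incubated with compounds for 96 hours, 37 C, 5% CO2; luciferase detection reagent then added and luminescence measured.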
SARS PLP yeast – inhibitors of SARS-CoV papain-like protease in yeast; S. cerevisiae expressing SARS-CoV PLpro, growth rescue; Potency, µM (series often up to 32.9 µM), usual class: activators; actives 0.19% (n = 330,000); calls by dose curve; note: nearly all actives have a fitted effect of over 55% in size
Pf growth 48h – P. falciparum growth inhibition at 48 hours (one generation) | P. falciparum luciferase growth in erythrocytes, 48 h | Potency, µM (top dose mostly 28.7 µM), hits mostly inhibitors | actives 5.9% (n = 310,000) | AID 504832
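First compound was added to culture medium, then infected red cells at 0.1% parasitemia and 2% hematocrit (final). After incubation at 37 C under 5% CO2, luciferase detection reagent was dispensed and light output recorded.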
Shiga inhibitor – blocks Shiga toxin action in Vero cells; Vero cells, Shiga toxin protein synthesis inhibition reporter; inhibition, % at 38.7 µM; actives 9.2% (n = 290,000); in the data active = inhibition mostly above about 28%, no sharp cut-off; inactive = mostly below about 43%
Of the large screens only hits and unclear results are named; the others gave an inactive call. Shown are actives, neighbours in structure and some others; about 19% of the full set was active somewhere. Unless noted, calls come from the whole dose curve; as a rule, active = well fitted curve in the direction sought with a large enough effect; inconclusive = small, poorly fitted or top-dose-only effect, or another doubt; inactive = no such curve, though single readings can be large; an effect the other way counts as inactive or inconclusive.

CCCn1c(NC(=O)CN2C(=O)NC3(CCCCC3)C2=O)nc2ccccc21	Pf growth 48h inconclusive (no result: CHX counter, Shiga inhibitor)
CC1(C)CNc2cc([N+](=O)[O-])ccc2S1	CHX counter 39, Pf growth 48h inconclusive, Shiga inhibitor 58
O=C(Cc1ccccc1[N+](=O)[O-])NNC(=O)Nc1ccc2c(c1)OCO2	Pf growth 96h inconclusive
O=C(CSc1ccc(-c2cccc([N+](=O)[O-])c2)nn1)N1CCCCCC1	CHX counter 19.4, Pf growth 96h inconclusive
O=[N+]([O-])c1ccc2nc(-c3ccccc3)n(OCc3ccc(Cl)cc3)c2c1	CHX counter 18, Pf growth 96h 13µM
Cc1ccc(NC(=S)c2ccc(N(C)C)cc2)cc1	CHX counter 53.1, Shiga inhibitor 78.3
S=C(N/N=C/c1ccco1)NC1CC2CCC1C2 (stereo not given)	CHX counter 44, Pf growth 96h 5.2µM, Shiga inhibitor 73 (no result: Pf growth 48h)
CS(=O)(=O)N(CC(=O)NCCC1=CCCCC1)c1ccc2c(c1)OCO2	Pf growth 48h 4.15µM
CCOC(=O)Cc1cc(-c2ccc(O)cc2)nc2ccc3ccccc3c12	Pf growth 96h 12µM, Pf growth 48h inconclusive, Shiga inhibitor 83
Cc1ccc(C(=O)N2CCN(c3ccc([N+](=O)[O-])c(NCc4cccnc4)c3)CC2)cc1	Pf growth 96h 3.7µM, Pf growth 48h 8.3µM
CC(C)c1ccccc1OCC(O)CN1CCN(S(=O)(=O)c2ccc([N+](=O)[O-])cc2)CC1 (stereo not given)	AMA1 RON2 block inconclusive, Pf growth 96h 2.6µM, Pf growth 48h 3.7µM
O=C(c1cc2cc(Br)ccc2o1)N1CCCCC1	CHX counter 38, Shiga inhibitor 92
Cc1ccc(C(O)CN2C3=NCCCN3c3ccccc32)cc1 (stereo not given)	Pf growth 96h 4.15µM, Pf growth 48h inconclusive
Nc1ccccc1N=Cc1ccc(-c2cccc(Cl)c2)o1	CHX counter 29, Pf growth 96h inconclusive, Pf growth 48h 10µM, Shiga inhibitor 76
O=C(CCc1nnc(COc2ccccc2)o1)NC1(c2ccccc2)CC1	Pf growth 96h inconclusive
COc1ccccc1N(C)S(=O)(=O)c1ccc(C(=O)Nc2ccncc2)cc1	Pf growth 96h inconclusive, Pf growth 48h inconclusive (no result: CHX counter, Shiga inhibitor)
O=C(NC(C(=O)c1ccccc1)n1c(=O)cc[nH]c1=S)c1ccccc1 (stereo not given)	CHX counter 16, Shiga inhibitor active
C=Cn1c(C(=O)O)cc(CC)c1-c1ccccc1	Pf growth 96h 1.47µM
CC1(C)Cc2c(cnn2-c2ccc(F)cc2)C(NC(=O)c2cnccn2)C1 (stereo not given)	none (no result: CHX counter, Pf growth 96h, SARS PLP yeast, Pf growth 48h, Shiga inhibitor)
CCc1nc2ccccc2c(C(=O)Nc2ccc(C)cc2)c1C	none
CC(C)(C)c1ccc(/C([O-])=C(/C(=S)NCc2ccco2)[n+]2ccccc2)cc1	none (no result: AMA1 RON2 block, Pf growth 48h)
COC(=O)N/N=C/c1ccc(-c2cccc(Cl)c2)o1	CHX counter 33, Shiga inhibitor 55
COc1ccc(C(=O)N2CCSCC2)cc1OC1CCN(C(C)=O)CC1	none
O=C(CSc1n[nH]c(=O)n1C1CC1)c1ccc2c(c1)OCCO2	CHX counter 37, Shiga inhibitor 57
COc1cccc(C=NNC(=S)NN=Cc2cccc(OC)c2OC)c1OC	none (no result: CHX counter, Pf growth 96h, SARS PLP yeast, Pf growth 48h, Shiga inhibitor)
Cc1cc(=O)oc2cc(OCC(=O)N3CCC(C(N)=O)CC3)ccc12	none
COc1ccccc1N(CC(O)COc1ccccc1)S(=O)(=O)c1ccccc1 (stereo not given)	Pf growth 96h inconclusive, Pf growth 48h inconclusive
Cc1ccc(C(=O)O/N=C(\N)c2ccccn2)cc1	Pf growth 48h inconclusive
COc1ccc(C2C(C#N)=C(N)N(c3ccccc3C#N)C3=C2C(=O)CCC3)cc1CN1CCCC1 (stereo not given)	Pf growth 96h inconclusive
COC(=O)C1=C[C@@H](C(=O)OC)C2C3=C(C(=O)[C@@]2(C)NC(=O)c2ccccc2)[C@H](C)[C@@H]2C(=O)NC(=O)[C@@H]2[C@@H]3C1 (stereo not given in full)	none (no result: AMA1 RON2 block, Pf growth 96h, SARS PLP yeast, Pf growth 48h)
Cn1c(=NC(=O)CCl)sc2ccccc21	CHX counter 28.4, Pf growth 96h 5.22µM, Pf growth 48h inconclusive
O=C(NCc1ccco1)c1ccc(COCC(F)(F)F)cc1	Pf growth 48h inconclusive (no result: Pf growth 96h)
COc1ccc(NC(=O)c2cccc(Oc3ccc([N+](=O)[O-])cc3Cl)c2)cc1	AMA1 RON2 block inconclusive
COc1ccc(CCC(=O)NCC(=O)OCc2ccccc2)cc1	none

High-throughput results from PubChem.
